Screens from PubChem.
HPGD block: qHTS Assay for Inhibitors of HPGD (15-Hydroxyprostaglandin Dehydrogenase); 15-hydroxyprostaglandin dehydrogenase [NAD(+)] (Homo sapiens), P15428; purified HPGD, NADH fluorescence kinetic, PGE2 substrate; Potency, µM, inactives show at the top dose activity change, negative = inhibition, actives largely listed as inhibitors; 4.3% of 150,000 active; AID 894, 2007; note: potency is the fitted concentration of half-maximal effect
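20 nM HPGD preincubated 15 min at room temperature with compound in 50 mM Tris-HCl pH 8, 0.01% Tween 20. Started with 1 mM NAD+ and 30 uM prostaglandin E2; NADH fluorescence (360/450 nm) read 5 times over 30-s intervals, last minus first.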
ALDH1A1 inh: qHTS Assay for Inhibitors of Aldehyde Dehydrogenase 1 (ALDH1A1). Aldehyde dehydrogenase 1A1 (Homo sapiens), P00352. Purified ALDH1A1, NADH fluorescence, propionaldehyde substrate. Potency, µM (titrated, usually from 75.3 µM), for inactives: at the top dose activity, negative = inhibition, actives largely listed as inhibitors. 7.3% of 220,000 active. AID 1030, 2008;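 note: potency is the fitted concentration of half-maximal effect; plate controls were no enzyme wells and a reference inhibitor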
Target sequence (P00352 whole entry, looked up): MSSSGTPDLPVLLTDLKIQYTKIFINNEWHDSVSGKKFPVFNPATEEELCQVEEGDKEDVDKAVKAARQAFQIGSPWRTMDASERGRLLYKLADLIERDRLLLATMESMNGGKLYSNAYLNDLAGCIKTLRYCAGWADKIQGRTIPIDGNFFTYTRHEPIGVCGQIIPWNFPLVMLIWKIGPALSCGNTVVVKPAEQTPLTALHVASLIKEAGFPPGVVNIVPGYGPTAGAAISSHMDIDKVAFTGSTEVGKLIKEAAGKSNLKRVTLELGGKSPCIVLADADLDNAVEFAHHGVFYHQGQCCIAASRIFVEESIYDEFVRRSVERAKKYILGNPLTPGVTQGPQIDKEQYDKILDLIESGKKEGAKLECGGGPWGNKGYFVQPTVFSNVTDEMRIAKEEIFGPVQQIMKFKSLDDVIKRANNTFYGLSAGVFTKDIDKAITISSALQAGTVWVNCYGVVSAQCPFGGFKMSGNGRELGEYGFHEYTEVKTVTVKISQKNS
PNC assembly inh: High Content Assay for Compounds that inhibit the Assembly of the Perinucleolar Compartment; PC3M PTB-GFP, PNC prevalence imaging, 16 h; active compounds read low; activity change (PNC), negative = inhibition, % at 10 µM; 3.1% of 140,000 active;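 active = readout at or below -70, meaning at least 70% loss of cells showing the perinucleolar compartment, a nuclear body marking cancer cells; inconclusive = readout between -30 and a set limit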;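 note: plate controls were DMSO wells for no effect and camptothecin positive control wells for full effect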
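PC3M cells stably expressing PTB-GFP, 750–1000 cells/well, treated 16 h at 37 °C with compound (23 nl of library stock), in duplicate. After paraformaldehyde fixation and Hoechst stain, imaged at 20x; PNC prevalence scored by image analysis.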
An asterisk follows results filed as active; u = inconclusive; x = no result given; [ ] = remark or other dose. Only some compounds are listed: those with a hit (about 11% of all), similar ones and a draw of the others. Unless noted, calls come from the whole dose curve; as a rule, active = well fitted inhibition curve with a large enough effect (not every such curve was filed as active); inconclusive = small, poorly fitted or top-dose-only effect, or another doubt; inactive = no such curve, though single readings can be large or run the other way. Unless noted, % is set by controls: 0 for no effect and ±100 for the full control effect.

SMILES	HPGD block	ALDH1A1 inh	PNC assembly inh
COc1ccc(C(=O)Cn2nnc(-c3ccccc3NC(=O)c3ccco3)n2)cc1	u	u	25
O=C(CCC(=O)c1ccc(F)cc1)OC1CCOC1=O (stereo unspecified)	-15%	3%	-9
CCC(C)C1C(C#N)=C(N)OC2=C1C(=O)CC(C)(C)C2 (stereo unspecified)	-16%	11µM*	13
Clc1cccc2sc(N3CCCCC3)nc12	u	-2%	-82*
COc1cccc(C2CC(C(F)(F)F)n3ncc(C(=O)NC(C)(C)C)c3N2)c1 (stereo unspecified)	-14%	1%	-11
CNC(=S)Nc1ccc(C)cc1	-3%	9%	32
CCOc1ccccc1N(C(=O)c1ccco1)C(C(=O)NC1CCCC1)c1cccnc1 (stereo unspecified)	5%	5%	-20
CCO[C@@H]1OC(C(=O)N2CCN(C)CC2)=C[C@H](c2coc3ccccc3c2=O)[C@H]1CCCO	x	-9%	x
Cc1ccc(CNC(=O)CSc2ncccn2)cc1	-4%	1%	10
Cc1cc(NC(=O)NN2CCOCC2)nn1-c1c(Cl)cc(Cl)cc1Cl	x	5%	x
CC1CCN(c2c(NCc3ccc(C(=O)N4CCN(C5CCCCC5)CC4)cc3)c(=O)c2=O)CC1	u	2%	38
Cc1nn(CC(=O)NCc2cccnc2)c(C)c1[N+](=O)[O-]	x	6%	x
Cc1c(-c2cccs2)[n+](=O)c2c(n1[O-])CCCC2	-5%	-4%	-100*
CCOC(=O)c1sc(N)c(C(=O)OC)c1C	x	-12%	x
CN(C)S(=O)(=O)c1cccc(NC(=O)COC(=O)c2ccc3c(c2)OCO3)c1	-6%	-12%	10
CCCCN(C(=O)CSc1nncn1-c1ccccc1OC)c1c(N)n(Cc2ccccc2)c(=O)[nH]c1=O	x	2.2µM*	x
CC(C)(C)NC(=O)C(c1ccncc1)N(C(=O)c1csnn1)C1CC1 (stereo unspecified)	-6%	10µM*	u
CCOc1ccccc1C(=O)NN1C(=O)CCC1=O	-4%	-1%	-114*
COc1ccccc1NC(=S)N(Cc1ccco1)Cc1cc2ccc(C)c(C)c2[nH]c1=O	-15%	u	-84*
CC(C)(C)OCC(NC(=O)C(CC(N)=O)NC(=O)OC(C)(C)C)C(=O)OC(C)(C)C (stereo unspecified)	-10%	13%	8
CC1(C)Cc2c(sc(NC(=O)c3ccccc3)c2C(=O)O)CO1	x	22µM*	x
COc1ccc(OCC(O)CN2CCN(c3ncccn3)CC2)cc1 (stereo unspecified)	-13%	0%	-122*
Cc1ccc(C[n+]2cccc(-c3ccccc3)c2)c(C)c1	0%	-8%	37
CC(C)CNC(=S)NNC(=O)c1csc2c1CCC(C)C2 (stereo unspecified)	-1%	-5%	u
O=C(C1=C(O)C(=O)N(Cc2ccco2)C1c1cccs1)c1cccs1 (stereo unspecified)	-9%	u	46
SMILES	HPGD block	ALDH1A1 inh	PNC assembly inh
COc1ccc(NC(=O)c2cncc(Br)c2)cc1S(N)(=O)=O	x	6%	x
CCOC(=O)C1(CCc2ccccc2)CCN(C(=O)C2CCCO2)CC1 (stereo unspecified)	x	-12%	x
COc1ccc(-c2cnn3c(N)c(S(=O)(=O)C(C)(C)C)cnc23)cc1	-28%	-9%	102
O=C(NCC(=O)N(Cc1cccs1)C(C(=O)NC1CCCCC1)c1ccco1)c1ccco1 (stereo unspecified)	-4%	22µM*	10
CCOC(=O)C1C(=O)CC(C)(O)C(C(=O)OCC)C1c1ccc(F)cc1 (stereo unspecified)	1%	1%	-10
Cc1cccc2cc(CN(CC3CCCO3)C(=S)NCc3ccco3)c(=O)[nH]c12 (stereo unspecified)	-13%	u	12
CCCOC(=O)c1ccc(NC(=O)/C=C/c2cccs2)cc1	u	-15%	52
CCOC(=O)C1=C(C)NC(SCC(=O)OC)=C(C#N)C1c1ccc(C(=O)OC)cc1 (stereo unspecified)	u	u	-20
Cc1ccc(S(=O)(=O)Nc2nc3ccc(S(C)(=O)=O)cc3s2)cc1	25µM*	u	u
CCc1ccc(NC(=S)NCc2ccccc2)cc1	x	-6%	x
CNC(=S)Nc1ccc(OC)c(OC)c1	-3%	10%	-9
CN(C)C(=O)CSc1nnc2sc3ccccc3n12	-11%	-7%	2
Cc1onc(-c2ccc(Cl)cc2)c1-c1ccnn1S(=O)(=O)c1cccc(C(F)(F)F)c1	x	3%	x
O=C(CN1C(=O)c2cccc3cccc1c23)Nc1ccc(S(=O)(=O)N2CCOCC2)cc1	u	u	-16
Cc1ccc(NC(=S)NNC(=O)c2ccc(N3CCOCC3)c([N+](=O)[O-])c2)cc1C	-13%	4µM*	-9
CC1Cc2ccccc2N1C(=O)CSc1nnc(Cn2nnc3ccccc32)n1C (stereo unspecified)	-7%	10µM*	-13
CC(C)c1ccc(CNC(=O)C(=O)NCCCn2ccnc2)cc1	x	2%	x
CCOC(=O)c1c(-c2ccc(C)cc2)csc1NC(=O)CCN1CCOCC1	1%	u	-25
Cc1[nH]c(=O)[nH]c(=O)c1Cc1cccc2ccccc12	x	10µM*	x
O=C(COc1ccccc1)NCCSCc1ccco1	22µM*	u	u
COc1ccccc1NC(=O)CN(Cc1ccco1)C(=O)c1ccc(Cl)nc1	x	16µM*	x
Cc1[nH]c2ccccc2c1C(O)CN1CCN(c2cccc(C(F)(F)F)c2)CC1 (stereo unspecified)	x	u	-3
CCOc1ccc(NC(=O)c2nn(-c3ccc(OC)cc3OC)c(=O)c3ccccc23)cc1	x	9%	x
Cn1cccc1Cc1nnc(SCC(=O)NCC2CCCO2)n1C (stereo unspecified)	x	6%	x
COc1ccc(S(=O)(=O)N(CC(=O)Nc2cccnc2)c2ccccc2OC)cc1	2.2µM*	10µM*	-11
SMILES	HPGD block	ALDH1A1 inh	PNC assembly inh
Cc1cccc(Nc2nc3c(c(=O)n(C)c(=O)n3C)n2CC(O)CO)c1 (stereo unspecified)	3%	11%	u
CC(=O)c1ccc(-n2nnnc2SCC(=O)NNC(=O)c2ccco2)cc1	-12%	-4%	76
CCOC(=O)c1c(CN(CC)CC)oc2ccc(OC)cc12	-16%	-5%	-100*
O=C(NCCNc1ccc([N+](=O)[O-])cc1)c1cccc(Br)c1	-9%	7.1µM*	-8
COc1ccc(CNC(=O)CCSCc2ccccc2C)cc1	x	4µM*	x
Cc1ccc(C)c(Cn2nnc3c(=O)[nH]c(C4CCCN(C(=O)CC(C)C)C4)nc32)c1 (stereo unspecified)	10µM*	1%	18
COc1ccccc1N1CCN(C(=O)c2oc3ccc(F)cc3c2C)CC1	0%	-2%	220
O=C(Nc1cccc(S(=O)(=O)Nc2ccccc2F)c1)c1ccc2ccccc2n1	x	3.2µM*	x
O=C(c1ccco1)N1CCC2(CCN(Cc3cc(C(F)(F)F)cc(C(F)(F)F)c3)CC2)CC1	-11%	u	x
OC1CC2CC[C@H](C1)N2CCCN1c2ccccc2Sc2ccc(Cl)cc21 (stereo partly specified)	-7%	7%[13.5 µM]	x
